14 compounds from PubChem BioAssay (NCI) can be followed below.

Among the test systems are SR leukemia; RPMI-8226 leukemia; OVCAR-8 ovarian; OVCAR-4 ovarian; IGROV1 ovarian; OVCAR-3 ovarian; HS 578T breast; NCI/ADR-RES ovarian; SK-OV-3 ovarian; OVCAR-5 ovarian.
Holding throughout (assay): NCI-60 one-dose screen, 48 h (100 = growth as untreated, 0 = no growth, -100 = all killed)
Holding throughout (settings): 10 µM unless noted

Structures are written as SMILES. About 83,000 compounds went through this panel and 20% of them were active in at least one assay; those are over-represented in the sample as a whole.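 Treatment: one concentration, 48 hours, 96-well format. Scoring: percent growth, with anything below 10 considered active.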 Unmarked numbers belong to inactive results. Activity calls are given as the source filed them.

Regarding `OCCNCCNC(Cc1ccc(Cl)cc1)c1ccccc1` (stereo not given), the growth in the assay with SR leukemia was 88.5%; in the assay with RPMI-8226 leukemia, 81.3%; in the assay on OVCAR-8 ovarian, 101%; with OVCAR-4 ovarian, 95.6%; in the assay on IGROV1 ovarian, 87.3%; with OVCAR-3 ovarian, 94.5%. Further, the growth was 91.5% in the assay with HS 578T breast and 92.2% in the assay with NCI/ADR-RES ovarian.
Take `O=C(CN1CCN(c2cc3c(cc2F)c(=O)c(C(=O)O)cn3C2CC2)CC1)N/N=C/c1ccco1`: the growth is 92.9% in the assay with SR leukemia; 101% in the assay on RPMI-8226 leukemia; 98.2% in the assay with OVCAR-8 ovarian; 105% in the assay with OVCAR-4 ovarian; 88.8% in the assay on SK-OV-3 ovarian; 101% with IGROV1 ovarian. The growth was 107% with OVCAR-3 ovarian, 95.5% with HS 578T breast and 103% in the assay with NCI/ADR-RES ovarian.
For `Clc1c(Cl)[n+](Cc2ccc3ccccc3c2)cn1Cc1ccc2ccccc2c1`, the growth in the assay with SR leukemia was -55.6% (active); in the assay on RPMI-8226 leukemia, -43% (active); in the assay with OVCAR-8 ovarian it was -10.7% (active); in the assay on OVCAR-5 ovarian it was 54.9%; with OVCAR-4 ovarian, -3.18% (active); in the assay on IGROV1 ovarian, -20.3% (active). Besides, the growth was -21.8% (active) in the assay on OVCAR-3 ovarian, 53.1% in the assay on HS 578T breast and 97.8% in the assay with NCI/ADR-RES ovarian.
As for `C[C@@H]1O[C@@H](O[C@@H]2C[C@H](c3ccc4c(c3O)C(=O)C3=C(C4=O)[C@@]4(O)C(=O)C[C@](C)(O)C[C@@]4(O)C=C3)O[C@H](C)[C@H]2O)CC[C@@H]1O[C@H]1C[C@@H](O)[C@H](O)[C@@H](C)O1`, the growth with SR leukemia was 89.6%; in the assay with RPMI-8226 leukemia it was 95.3%; in the assay on OVCAR-8 ovarian, 98.2%; in the assay on OVCAR-4 ovarian, 87.1%; in the assay with SK-OV-3 ovarian, 111%; in the assay on IGROV1 ovarian it was 96.4%. Further, the results for the growth in the assay with OVCAR-3 ovarian, in the assay with HS 578T breast and in the assay on NCI/ADR-RES ovarian were 98.1%, 105% and 97%, respectively.
For the compound `Cc1ccc(-c2nc(/C=C3/C(=O)Nc4ccc(F)cc43)c3ccccn23)cc1`, the growth with SR leukemia is 58%; in the assay on RPMI-8226 leukemia it was 89.7%; with OVCAR-8 ovarian it was 69.6%; in the assay with OVCAR-4 ovarian, 63.4%; in the assay on SK-OV-3 ovarian, 98%; in the assay with IGROV1 ovarian, 55%. Further, the results for the growth in the assay with OVCAR-3 ovarian, in the assay with HS 578T breast and in the assay on NCI/ADR-RES ovarian were 110%, 99.2% and 85.3%, respectively.
For `CCCn1nc(C(=O)N(C)Cc2ccccc2)c2c1CCC(N1CCc3ccccc31)C2` (stereo not given), the growth is 104% in the assay with SR leukemia; 90.8% in the assay with RPMI-8226 leukemia; 93.4% with OVCAR-8 ovarian; 102% in the assay on OVCAR-4 ovarian; 112% in the assay with SK-OV-3 ovarian; 85.1% in the assay on IGROV1 ovarian. Besides, the growth in the assay on OVCAR-3 ovarian was 102%; in the assay with HS 578T breast it was 96.4%.
In the case of `O=C1Nc2ccccc2/C1=C\c1c[nH]c2ccc(Br)cc12`, the growth in the assay on SR leukemia was 72.4%; with RPMI-8226 leukemia, 73.9%; with OVCAR-8 ovarian, 79.8%; with OVCAR-4 ovarian, 54.7%; with SK-OV-3 ovarian, 66.5%; in the assay on IGROV1 ovarian, 61.5%. Also, the growth in the assay with OVCAR-3 ovarian is 72.5%; with HS 578T breast, 82.7%; with NCI/ADR-RES ovarian it was 57.7%.
Take `O=C(/C=C/c1ccc(Cl)cc1)c1cccc(OCCCOc2cccc(C(=O)/C=C/c3ccc(Cl)cc3)c2)c1`: the growth was 32.8% in the assay with SR leukemia; -8.57% (active) in the assay with RPMI-8226 leukemia; 99.3% with OVCAR-8 ovarian; 91.7% in the assay on OVCAR-4 ovarian; 100% in the assay on SK-OV-3 ovarian; 108% in the assay with IGROV1 ovarian. Moreover, the growth is 95.4% in the assay on OVCAR-3 ovarian, 106% in the assay with HS 578T breast and 105% with NCI/ADR-RES ovarian.
With `S=c1[nH]c(=S)c2c(-c3ccccc3)c(-c3ccccc3)oc2[nH]1`, the growth in the assay on SR leukemia was 94.2%; with RPMI-8226 leukemia it was 107%; with OVCAR-8 ovarian, 110%; in the assay with OVCAR-4 ovarian it was 95.2%; in the assay on SK-OV-3 ovarian it was 103%; in the assay on IGROV1 ovarian it was 99.6%. For the same compound, the growth in the assay with OVCAR-3 ovarian is 105%; with HS 578T breast, 104%; with NCI/ADR-RES ovarian, 103%.
Turning to `Cc1ccc2c(-c3nnc(N)s3)cc(=O)oc2c1C`, the growth in the assay on SR leukemia was 110%; in the assay on RPMI-8226 leukemia, 91.2%; with OVCAR-8 ovarian, 96.1%; with OVCAR-4 ovarian, 100%; in the assay with SK-OV-3 ovarian, 109%; with IGROV1 ovarian, 98.5%. In addition, the results for the growth in the assay on OVCAR-3 ovarian and with HS 578T breast were 110% and 95.6%, respectively.
On to `CCOC(=O)c1cc(C(=O)c2cc(OC)c(OC)c(OC)c2)n2ccccc12`, for which the growth was 23.9% with SR leukemia; 23.2% with RPMI-8226 leukemia; 71.5% in the assay with OVCAR-5 ovarian; 67.9% with OVCAR-4 ovarian; 22.3% in the assay with SK-OV-3 ovarian; 49.6% in the assay on IGROV1 ovarian. The growth is -5.59% (active) in the assay on OVCAR-3 ovarian, 40.1% in the assay with HS 578T breast and 10.7% in the assay on NCI/ADR-RES ovarian.
In the case of `COc1ccc(Cn2cc3c(c2-c2ccccc2)CCc2cnoc2-3)cc1`, the growth in the assay with SR leukemia is 29.9%; with RPMI-8226 leukemia it was -25.3% (active); with OVCAR-5 ovarian, 26%; in the assay with OVCAR-4 ovarian it was 54.7%; with SK-OV-3 ovarian, 21.9%; in the assay on IGROV1 ovarian, 21.7%. The growth in the assay on OVCAR-3 ovarian is -11.5% (active); in the assay on HS 578T breast it was 9.15% (active); in the assay with NCI/ADR-RES ovarian, 4.47% (active).
`COc1ccc(-c2nn(-c3ccccc3)cc2/C=C/C(=O)NNC(=O)Nc2ccc(C)cc2)cc1`: the growth is 64% with SR leukemia; 93.3% with RPMI-8226 leukemia; 101% in the assay with OVCAR-4 ovarian; 92.8% in the assay on SK-OV-3 ovarian; 93% in the assay with IGROV1 ovarian; 107% in the assay on OVCAR-3 ovarian. Besides, in the assay on HS 578T breast, the growth was 99.7%.
For `COc1cc(-c2nc3cc(Cl)c(Cl)cc3[nH]2)ccc1OCC(=O)N=Nc1c(O)[nH]c2ccc(Cl)cc12`, the growth with SR leukemia was -30.7% (active); with RPMI-8226 leukemia it was 10.4%; with OVCAR-4 ovarian, 12.2%; in the assay with SK-OV-3 ovarian, -5.3% (active); in the assay with IGROV1 ovarian, -0.308% (active); with OVCAR-3 ovarian, -94.3% (active). In addition, the figures for the growth with HS 578T breast and with NCI/ADR-RES ovarian were -14% (active) and 88.2%, respectively.
